Experiment [1] can be described thus: Caspase-3/7 induction in CHO-K1 cells by small molecules, qHTS cell viability counter screen (AID 1346979). Also: nearly all actives have a fitted effect of over 35% in size. Also: potency is read from the fitted curve at half-maximal effect. The essentials: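 Seeding: 1,500 CHO-K1 cells/well. Rest: 5hr, 37C. Treatment: compounds in DMSO, 16hr. Read: CellTiter-Fluor, 1hr, fluorescence.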
Experiment [2] in a line: Caspase-3/7 induction in CHO-K1 cells by small molecules, qHTS assay (AID 1346980). Also: nearly all actives have a fitted effect of over 15% in size. The gist of the method:
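Luminescent Caspase-Glo 3/7 read (30min, room temperature) quantified apoptosis induction. Cells were wild-type CHO-K1, treated with compound for 17hr at 37 C and 5% CO2.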

Experiment [3] can be described thus: Caspase-3/7 induction in HepG2 cells by small molecules, qHTS cell viability counter screen (AID 1346981). Also: nearly all actives have a fitted effect of over 30% in size. Also: potency is read from the fitted curve at half-maximal effect. As to activity change, negative = cytotoxicity: series mostly up to about 92 µM. The gist of the method: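 Treatment of HepG2 cells with DMSO-delivered compounds ran 16 hr at 37 C following a 5-hr pre-incubation of 2,000 cells/well. CellTiter-Fluor fluorescence, read after 1 hr, served as the viability measure in a qHTS format.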
In general terms: Quantitative high-throughput screening tests each substance at several concentrations.

For experiment [4], the target named is Nuclear receptor subfamily 1 group I member 2 (Homo sapiens) (UniProt O75469). The experiment is described as follows: Human pregnane X receptor (PXR) small molecule agonists, qHTS assay (AID 1346982). Also: nearly all actives have a fitted effect of over 35% in size. Also: potency is read from the fitted curve at half-maximal effect. The essentials:
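Stable HepG2 line reporting PXR-mediated CYP3A4 expression via luciferase. Treatment: 24 hr with compounds in DMSO at 37 C. Detection: ONE-Glo luminescence.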

Experiment [5] deals with Acetylcholinesterase (Homo sapiens) (UniProt P22303). Nature of the experiment: Acetylcholinesterase (AChE) small molecule antagonists: colormetric cell-based qHTS assay (AID 1347395; calls by dose curve; also: nearly all actives have a fitted effect of over 30% in size; also: potency is read from the fitted curve at half-maximal effect). The gist of the method: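 Quantitative HTS in attached SH-SY5Y cells: 30 min compound exposure, then 90 min with acetylthiocholine and DTNB at 37 C; colour from thiocholine reports AChE activity.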

Experiment [6] shares this target. Nature of the experiment: Acetylcholinesterase (AChE) small molecule antagonists: enzyme-based qHTS assay (AID 1347397; calls by dose curve; also: nearly all actives have a fitted effect of over 55% in size; also: potency is read from the fitted curve at half-maximal effect). The settings on record: Potency: AChE enzyme activity inhibition. The essentials: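 First, recombinant human AChE (50 mU/mL as dispensed) received test compound or DMSO. Second, plates stood 30 min at room temperature. Third, DTNB and acetylthiocholine were added, followed by 10 min at room temperature and colorimetric detection.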

For experiment [7] the target is unchanged. The experiment is described as follows: Acetylcholinesterase (AChE) small molecule antagonists: fluorescence cell-based qHTS assay (AID 1347398; calls by dose curve; also: nearly all actives have a fitted effect of over 50% in size; also: potency is read from the fitted curve at half-maximal effect). The following applies: Potency: AChE activity. The essentials:
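Homogeneous quantitative HTS format. SH-SY5Y cells seeded at 2,000 per well settle overnight at 37 C. Compound pretreatment runs 30 min (37 C, 5% CO2); substrate/probe mix then reacts 40 min at RT before reading 490/520 nm.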

Experiment [8] has the same target. The experiment is described as follows: Acetylcholinesterase (AChE) small molecule antagonists: enzyme-based qHTS assay with human liver microsomes (AID 1347399; calls by dose curve; also: nearly all actives have a fitted effect of over 60% in size; also: potency is read from the fitted curve at half-maximal effect). The settings on record: Potency: qHTS inhibition. The essentials: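 Recombinant human AChE (50 mU/mL in the enzyme mix) and human liver microsomes (0.25 mg/mL final) were preincubated with compound and NADPH (0.25 mg/mL final) for 30 min at 37 C. Acetylthiocholine/DTNB was then added; thiocholine was read colorimetrically after 10 min at room temperature.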

The target of experiment [9] is Cytochrome P450 2D6 (Homo sapiens) (UniProt P10635). Nature of the experiment: Cytochrome P450 Family 2 Subfamily D Member 6 (CYP2D6) small molecule antagonists: luciferase reporter qHTS assay (AID 1671196). Also: nearly all actives have a fitted effect of over 50% in size. Also: potency is read from the fitted curve at half-maximal effect. As to activity change, negative = inhibition: series mostly up to about 120 µM. The essentials:
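Chemicals tested for interference with CYP2D6 activity; proluciferin substrate, NADPH regeneration, 1 h at room temperature, luminescent detection.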
On the technique in general: Reporter assays use an easily measured gene product as a stand-in for the process of interest.

For experiment [10], the target named is Cytochrome P450 2C19 (Homo sapiens) (UniProt P33261). The experiment is described as follows: Cytochrome P450 Family 2 Subfamily C Member 19 (CYP2C19) small molecule antagonists: luciferase reporter qHTS assay (AID 1671197). Also: nearly all actives have a fitted effect of over 65% in size. Also: potency is read from the fitted curve at half-maximal effect. As to activity change, negative = inhibition: series mostly up to about 120 µM. The essentials: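 CYP2C19 P450-Glo, 1536-well qHTS. Cpd + enzyme/proluciferin substrate 10 min RT; + NADPH regen, 37C 1 h; stop with luciferin detection reagent, 20 min RT, luminescence (RLU). Pos ctrl ketoconazole.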

Experiment [11] addresses Cytochrome P450 2C9 (Homo sapiens) (UniProt P11712). Nature of the experiment: Cytochrome P450 Family 2 Subfamily C Member 9 (CYP2C9) small molecule antagonists: luciferase reporter qHTS assay (AID 1671198). Also: nearly all actives have a fitted effect of over 50% in size. Also: potency is read from the fitted curve at half-maximal effect. As to activity change, negative = inhibition: series mostly up to about 120 µM. The essentials: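 Enzyme-substrate mix preincubated with compound 10 min at room temperature; reaction started with NADPH regeneration solution, 1 h 37C. Luminescent luciferin product read after 20 min detection reagent.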

In experiment [12] the target is Voltage-gated inwardly rectifying potassium channel KCNH2 (Homo sapiens) (UniProt Q12809). The experiment is described as follows: Human Ether-a-go-go-Related Gene (hERG) channel small molecule antagonists: fluorescence cell-based qHTS assay (AID 1671200).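 Also: hERG-expressing U2OS cells given a thallium stimulus after FluxOR II dye loading; series mostly up to about 77 µM; nearly all actives have a fitted effect of over 50% in size.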 The essentials: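 First, 1000 cells per well are seeded and cultured overnight at 37 C. Next, FluxOR II dye is loaded for 1 h at room temperature, protected from light. After 10 more minutes, stimulus is added and fluorescence is read.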
In general terms: The hERG channel carries a current that helps repolarise heart muscle cells.

Experiment [13] addresses Cytochrome P450 3A4 (Homo sapiens) (UniProt P08684). The experiment is described as follows: Cytochrome P450 Family 3 Subfamily A Member 4 (CYP3A4) small molecule antagonists: luciferase reporter qHTS assay (AID 1671201). Also: nearly all actives have a fitted effect of over 50% in size. Also: potency is read from the fitted curve at half-maximal effect. As to activity change, negative = inhibition: series mostly up to about 120 µM. The gist of the method: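 Enzyme and proluciferin substrate are mixed with test chemicals for 10 min, then NADPH regeneration system drives turnover for 1 h at room temperature. A detection reagent halts the reaction; luminescence after 20 min gives relative activity.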

For experiment [14], the target named is Cytochrome P450 1A2 (Homo sapiens) (UniProt P05177). Nature of the experiment: Cytochrome P450 Family 1 Subfamily A Member 2 (CYP1A2) small molecule antagonists: luciferase reporter qHTS assay (AID 1671199). Also: nearly all actives have a fitted effect of over 50% in size. Also: potency is read from the fitted curve at half-maximal effect. As to activity change, negative = inhibition: series mostly up to about 120 µM. The essentials: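 Read-out is luminescence from luciferin detection reagent (20 min) proportional to CYP1A2 activity; compounds in DMSO preincubated 10 min with enzyme and proluciferin substrate, then NADPH regeneration solution, 1 h, room temperature.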

Values without a mark were called inactive. Results filed as inconclusive are left out. The source made the active and inactive calls. Unless noted, calls follow the shape of the dose curve; as a rule, active = well fitted curve in the direction sought with a large enough effect in the repeat runs; inconclusive = weak or mixed curves; inactive = no such curve, though single readings can be large; an effect the other way counts as inactive or inconclusive.

The values below come from PubChem BioAssay (Tox21).
% is scaled to controls: 0 for no effect and ±100 for the full control effect.

Sequence of Cytochrome P450 2C19 (Homo sapiens) (P33261 whole entry, looked up): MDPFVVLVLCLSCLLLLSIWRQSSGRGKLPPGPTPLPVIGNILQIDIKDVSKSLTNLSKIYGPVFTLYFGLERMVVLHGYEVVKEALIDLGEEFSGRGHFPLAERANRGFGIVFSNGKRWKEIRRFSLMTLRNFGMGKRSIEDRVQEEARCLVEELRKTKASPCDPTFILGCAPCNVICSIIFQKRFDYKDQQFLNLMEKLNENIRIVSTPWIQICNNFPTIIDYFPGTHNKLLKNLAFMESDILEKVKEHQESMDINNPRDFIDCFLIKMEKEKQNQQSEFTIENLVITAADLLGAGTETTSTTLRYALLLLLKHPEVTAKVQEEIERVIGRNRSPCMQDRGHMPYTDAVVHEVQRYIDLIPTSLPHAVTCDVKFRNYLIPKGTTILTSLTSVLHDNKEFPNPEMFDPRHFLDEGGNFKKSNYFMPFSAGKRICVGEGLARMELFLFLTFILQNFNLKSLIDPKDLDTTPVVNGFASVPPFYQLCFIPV
Sequence of Acetylcholinesterase (Homo sapiens) (P22303 whole entry, looked up): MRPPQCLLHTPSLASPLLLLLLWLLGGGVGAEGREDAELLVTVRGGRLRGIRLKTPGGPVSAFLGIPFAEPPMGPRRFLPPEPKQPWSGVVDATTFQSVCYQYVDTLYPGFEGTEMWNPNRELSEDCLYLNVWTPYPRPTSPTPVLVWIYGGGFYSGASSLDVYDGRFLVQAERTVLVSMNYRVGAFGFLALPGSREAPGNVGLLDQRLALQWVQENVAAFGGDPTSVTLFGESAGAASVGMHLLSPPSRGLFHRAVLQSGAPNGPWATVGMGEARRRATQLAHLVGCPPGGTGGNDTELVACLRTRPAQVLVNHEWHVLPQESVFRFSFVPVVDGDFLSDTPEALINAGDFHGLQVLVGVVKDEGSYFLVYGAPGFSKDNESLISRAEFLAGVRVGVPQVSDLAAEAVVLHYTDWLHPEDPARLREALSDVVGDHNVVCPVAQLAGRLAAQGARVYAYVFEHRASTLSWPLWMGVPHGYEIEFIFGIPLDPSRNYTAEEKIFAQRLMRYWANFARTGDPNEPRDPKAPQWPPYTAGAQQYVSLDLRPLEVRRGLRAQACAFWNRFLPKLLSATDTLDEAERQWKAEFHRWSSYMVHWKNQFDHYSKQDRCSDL
Sequence of Cytochrome P450 2C9 (Homo sapiens) (P11712 whole entry, looked up): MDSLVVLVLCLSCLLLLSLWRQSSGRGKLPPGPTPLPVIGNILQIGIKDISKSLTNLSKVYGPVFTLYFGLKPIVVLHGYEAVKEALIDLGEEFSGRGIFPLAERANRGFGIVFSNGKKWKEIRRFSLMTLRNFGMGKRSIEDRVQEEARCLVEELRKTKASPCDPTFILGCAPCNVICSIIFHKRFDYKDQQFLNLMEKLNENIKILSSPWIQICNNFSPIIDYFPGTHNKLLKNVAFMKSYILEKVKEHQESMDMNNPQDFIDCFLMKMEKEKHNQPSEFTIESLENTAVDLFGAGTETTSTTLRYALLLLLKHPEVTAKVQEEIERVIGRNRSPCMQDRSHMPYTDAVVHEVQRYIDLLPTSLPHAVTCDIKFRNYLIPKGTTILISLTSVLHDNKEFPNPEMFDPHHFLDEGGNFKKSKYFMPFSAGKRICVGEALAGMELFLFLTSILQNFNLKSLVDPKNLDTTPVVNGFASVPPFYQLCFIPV
Sequence of Cytochrome P450 1A2 (Homo sapiens) (P05177 whole entry, looked up): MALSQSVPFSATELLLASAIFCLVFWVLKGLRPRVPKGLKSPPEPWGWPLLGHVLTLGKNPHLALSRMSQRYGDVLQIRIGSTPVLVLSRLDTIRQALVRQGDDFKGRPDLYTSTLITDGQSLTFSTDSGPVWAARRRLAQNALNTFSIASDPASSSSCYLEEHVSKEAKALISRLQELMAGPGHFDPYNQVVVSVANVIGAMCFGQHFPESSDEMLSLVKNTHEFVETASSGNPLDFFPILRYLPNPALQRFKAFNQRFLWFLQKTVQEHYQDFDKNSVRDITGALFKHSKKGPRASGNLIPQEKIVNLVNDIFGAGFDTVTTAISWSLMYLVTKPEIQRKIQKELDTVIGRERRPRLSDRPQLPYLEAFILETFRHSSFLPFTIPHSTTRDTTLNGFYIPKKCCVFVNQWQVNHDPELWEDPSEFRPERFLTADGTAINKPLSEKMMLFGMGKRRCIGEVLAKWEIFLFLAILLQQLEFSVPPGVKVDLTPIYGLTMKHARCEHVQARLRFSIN
Sequence of Nuclear receptor subfamily 1 group I member 2 (Homo sapiens) (O75469 whole entry, looked up): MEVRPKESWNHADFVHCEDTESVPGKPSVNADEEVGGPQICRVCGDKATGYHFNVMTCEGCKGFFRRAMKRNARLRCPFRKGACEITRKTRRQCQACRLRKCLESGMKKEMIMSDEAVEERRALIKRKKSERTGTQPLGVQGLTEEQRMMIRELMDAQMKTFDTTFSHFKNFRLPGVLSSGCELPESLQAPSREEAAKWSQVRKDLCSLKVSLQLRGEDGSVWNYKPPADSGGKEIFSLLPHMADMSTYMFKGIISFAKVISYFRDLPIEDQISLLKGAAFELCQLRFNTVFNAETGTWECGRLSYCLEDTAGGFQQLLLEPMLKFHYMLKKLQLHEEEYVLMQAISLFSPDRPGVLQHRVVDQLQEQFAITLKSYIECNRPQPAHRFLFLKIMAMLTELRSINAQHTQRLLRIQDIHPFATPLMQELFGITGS
Sequence of Cytochrome P450 2D6 (Homo sapiens) (P10635 whole entry, looked up): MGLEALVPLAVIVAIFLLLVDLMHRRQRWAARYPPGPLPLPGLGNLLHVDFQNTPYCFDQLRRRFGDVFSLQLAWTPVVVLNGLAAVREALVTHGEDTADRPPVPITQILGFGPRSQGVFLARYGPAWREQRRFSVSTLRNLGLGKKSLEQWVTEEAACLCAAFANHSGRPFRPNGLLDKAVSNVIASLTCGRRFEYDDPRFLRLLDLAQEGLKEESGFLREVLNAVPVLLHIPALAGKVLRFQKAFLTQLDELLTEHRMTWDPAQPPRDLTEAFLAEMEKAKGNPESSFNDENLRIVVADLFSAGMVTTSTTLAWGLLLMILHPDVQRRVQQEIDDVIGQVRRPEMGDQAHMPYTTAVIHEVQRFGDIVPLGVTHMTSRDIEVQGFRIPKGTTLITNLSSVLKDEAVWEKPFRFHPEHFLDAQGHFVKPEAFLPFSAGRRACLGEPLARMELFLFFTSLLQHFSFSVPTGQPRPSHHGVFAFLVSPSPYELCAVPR
Sequence of Voltage-gated inwardly rectifying potassium channel KCNH2 (Homo sapiens) (Q12809 whole entry, looked up): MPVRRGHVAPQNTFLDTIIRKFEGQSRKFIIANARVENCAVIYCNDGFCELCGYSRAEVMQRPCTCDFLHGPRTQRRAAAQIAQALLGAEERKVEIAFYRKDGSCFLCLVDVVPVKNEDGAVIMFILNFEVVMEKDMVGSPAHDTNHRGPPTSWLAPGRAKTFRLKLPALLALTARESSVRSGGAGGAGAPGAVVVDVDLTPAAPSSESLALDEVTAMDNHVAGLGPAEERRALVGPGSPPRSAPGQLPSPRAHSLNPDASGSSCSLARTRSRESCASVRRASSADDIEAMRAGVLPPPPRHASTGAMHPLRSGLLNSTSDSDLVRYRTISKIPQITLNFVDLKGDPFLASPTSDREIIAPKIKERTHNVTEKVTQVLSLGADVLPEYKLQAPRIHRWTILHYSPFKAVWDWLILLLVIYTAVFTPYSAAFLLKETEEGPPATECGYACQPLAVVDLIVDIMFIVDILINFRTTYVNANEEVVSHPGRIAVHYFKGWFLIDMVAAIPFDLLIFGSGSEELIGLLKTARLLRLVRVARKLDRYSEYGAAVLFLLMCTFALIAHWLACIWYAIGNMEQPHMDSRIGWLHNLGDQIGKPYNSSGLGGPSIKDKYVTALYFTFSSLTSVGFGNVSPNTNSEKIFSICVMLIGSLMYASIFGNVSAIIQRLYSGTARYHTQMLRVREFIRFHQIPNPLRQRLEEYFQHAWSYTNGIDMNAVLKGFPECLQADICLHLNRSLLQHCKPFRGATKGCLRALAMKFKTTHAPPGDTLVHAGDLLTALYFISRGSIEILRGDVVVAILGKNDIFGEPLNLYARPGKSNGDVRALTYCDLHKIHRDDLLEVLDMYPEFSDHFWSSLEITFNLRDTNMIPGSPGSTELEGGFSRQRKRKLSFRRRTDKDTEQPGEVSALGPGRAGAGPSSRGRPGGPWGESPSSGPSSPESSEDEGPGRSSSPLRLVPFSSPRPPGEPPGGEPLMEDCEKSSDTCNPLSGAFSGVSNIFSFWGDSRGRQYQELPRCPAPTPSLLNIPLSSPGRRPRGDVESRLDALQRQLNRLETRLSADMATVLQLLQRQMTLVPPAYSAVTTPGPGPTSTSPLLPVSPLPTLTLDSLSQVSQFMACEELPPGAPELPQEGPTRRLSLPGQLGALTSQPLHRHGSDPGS
Sequence of Cytochrome P450 3A4 (Homo sapiens) (P08684 whole entry, looked up): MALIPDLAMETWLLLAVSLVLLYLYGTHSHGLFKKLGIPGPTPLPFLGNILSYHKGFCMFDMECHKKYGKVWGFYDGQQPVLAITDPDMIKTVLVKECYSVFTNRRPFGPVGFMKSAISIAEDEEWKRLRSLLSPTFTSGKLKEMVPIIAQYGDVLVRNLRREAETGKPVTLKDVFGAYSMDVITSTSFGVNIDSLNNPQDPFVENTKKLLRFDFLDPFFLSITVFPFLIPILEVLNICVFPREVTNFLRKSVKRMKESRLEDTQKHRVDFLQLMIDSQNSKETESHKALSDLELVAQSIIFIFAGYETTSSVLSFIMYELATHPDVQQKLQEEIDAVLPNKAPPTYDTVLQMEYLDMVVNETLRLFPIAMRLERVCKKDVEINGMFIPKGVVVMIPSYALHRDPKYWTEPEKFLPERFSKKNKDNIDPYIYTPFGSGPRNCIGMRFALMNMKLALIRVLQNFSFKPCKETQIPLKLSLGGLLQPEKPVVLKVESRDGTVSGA

As for `C=CCOC(N)=O`, the Potency result in experiment [1], in [2], in experiment [3], in [4], in experiment [5] and in experiment [6] was “inactive” each time. Further, the Potency entry in experiment [7], in [8], in [9], in experiment [10], in [11] and in [12] was “inactive” throughout. Moreover, in [13], the Potency result was “inactive”.
For the molecule `CN(C)[C@@H]1C(=O)C(C(N)=O)=C(O)[C@@]2(O)C(=O)C3=C(O)c4c(O)ccc(Cl)c4[C@@](C)(O)[C@H]3C[C@@H]12`, the Potency in experiment [1] was 27.9 µM (active). The Potency result in experiment [2] was “inactive”.
In the case of `Brc1c(Br)c(Br)c(Oc2c(Br)c(Br)c(Br)c(Br)c2Br)c(Br)c1Br`, the figures for the activity change, negative = cytotoxicity in [1] and in experiment [3] were -1.81% [at 19 µM] and 0.358% [at 19 µM], respectively. Further, the caspase-3/7 activation in [2] is 3.41% [at 19 µM]. Also, the activation in experiment [4] is -0.0764% [at 19 µM]. The activity, negative = inhibition in [5] was 0.803% [at 23.6 µM]. Also, the activity change, negative = inhibition in [6] is -1.63% [at 23.6 µM]; in [7], 6.2% [at 23.8 µM]; in [8] it was -0.487% [at 23.6 µM]; in experiment [9], 0.431% [at 23.6 µM]; in experiment [10] it was 12.5% [at 23.6 µM]; in experiment [11] it was -7.81% [at 23.6 µM]. Further, the activity change, negative = inhibition is -0.0422% [at 15.8 µM] in experiment [12] and 2.2% [at 23.6 µM] in [13].
On to `Cc1ccc(CCl)cc1`, for which the Potency result in [1], in experiment [2], in experiment [3], in experiment [4], in [5] and in [6] was “inactive” throughout. Also, the Potency result in experiment [7], in [8], in experiment [9], in experiment [10], in experiment [11] and in experiment [14] was “inactive” each time. The Potency entry in [12] and in experiment [13] was “inactive” in each case.
For `BrC(Br)Br`, the Potency result in [1], in experiment [2], in experiment [3], in [4], in experiment [5] and in [6] was “inactive” throughout. Also, the Potency entry in experiment [7], in [8], in experiment [10], in experiment [11] and in [12] was “inactive” throughout. The Potency in experiment [9] was 25.2 µM (active).
With `CCOP(=S)(OCC)SCS(=O)(=O)CC`, the Potency entry in [1], in [2], in [3], in [4] and in experiment [12] was “inactive” throughout. Moreover, the Potency in experiment [5] was 1.59 µM (active); in experiment [6], 7.1 µM (active); in experiment [7], 2.52 µM (active); in [8], 12.6 µM (active); in experiment [9] it was 39.9 µM (active); in experiment [10], 5.64 µM (active). In addition, the Potency was 12.6 µM (active) in [11], 35.6 µM (active) in experiment [14] and 7.96 µM (active) in experiment [13].
`N#CCCO`: the Potency result in experiment [1], in [2], in experiment [3], in [4], in [5] and in [6] was “inactive” in each case. For the same molecule, the Potency result in experiment [7], in experiment [8], in [9], in experiment [10], in experiment [11] and in experiment [12] was “inactive” each time. In addition, the Potency result in experiment [13] was “inactive”.
For `CC(C)OS(C)(=O)=O`, the Potency entry in [1], in experiment [2], in experiment [3], in experiment [4], in experiment [5] and in experiment [6] was “inactive” throughout. Also, the Potency result in [7], in experiment [8], in experiment [10], in [11], in [12] and in experiment [13] was “inactive” in each case. The Potency in experiment [9] and in experiment [14] was 40.2 µM (active) in each case.
For `O=[N+]([O-])c1ccc2ccc3cccc4ccc1c2c34`, the Potency in experiment [1] was 43.2 µM (active); in experiment [3], 27.3 µM (active); in [4], 21.7 µM (active); in [9], 31.7 µM (active); in [14], 0.224 µM (active). In addition, the Potency entry in experiment [2], in experiment [5], in experiment [6], in [7], in experiment [8] and in [10] was “inactive” throughout. For the same molecule, the Potency result in [11], in experiment [12] and in experiment [13] was “inactive” in each case.
